Only some compounds are listed: those with a hit (about 4.2% of all), similar ones and a draw of the others.
ALOX12 inh: ALOX12 (human) lipoxygenase inhibition. purified 12hLO, xylenol orange hydroperoxide absorbance. Potency, µM (highest dose often 108 µM), without a hit: at the highest dose activity change, negative = inhibition, usual class: inhibitors. 580,000 compounds, 1.1% hits. AID 1671190
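Purified human 12hLO (150 nM final) in 25 mM Hepes, 0.01% Triton X-100, pH 7.0 was preincubated 15 min at room temperature with compound. Then 40 uM arachidonic acid was added, 30 min. Hydroperoxide was read by Fe-XO absorbance ratio 573/405 nm.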
PLK1 PBD inh: blocks phosphopeptide binding to human PLK1 polo-box domain. P53350. Plk1 PBD binding of FITC phosphopeptide, fluorescence polarization. Potency, µM, for the others: max response, negative = inhibition, actives largely listed as inhibitors. 360,000 compounds, 2.8% hits. AID 720504; also: series mostly up to about 57 µM; nearly all actives have a fitted effect of over 65% in size
Target sequence (P53350 whole entry, looked up, the tested form may be a part): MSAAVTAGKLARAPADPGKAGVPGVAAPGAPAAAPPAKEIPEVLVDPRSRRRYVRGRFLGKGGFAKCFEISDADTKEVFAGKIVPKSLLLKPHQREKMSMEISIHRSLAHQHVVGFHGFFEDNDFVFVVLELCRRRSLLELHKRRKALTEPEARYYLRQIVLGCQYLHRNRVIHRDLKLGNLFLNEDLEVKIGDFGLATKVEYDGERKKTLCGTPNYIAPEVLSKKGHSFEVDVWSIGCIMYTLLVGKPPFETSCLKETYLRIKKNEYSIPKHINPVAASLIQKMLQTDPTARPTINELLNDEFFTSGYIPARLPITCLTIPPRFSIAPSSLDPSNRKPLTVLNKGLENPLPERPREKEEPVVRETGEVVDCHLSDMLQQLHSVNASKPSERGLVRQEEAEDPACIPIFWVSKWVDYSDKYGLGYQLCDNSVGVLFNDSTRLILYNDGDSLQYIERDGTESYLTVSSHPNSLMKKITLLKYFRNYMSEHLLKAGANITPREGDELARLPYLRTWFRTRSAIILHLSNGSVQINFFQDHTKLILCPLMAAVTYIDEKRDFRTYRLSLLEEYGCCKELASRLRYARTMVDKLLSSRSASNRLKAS
VDR inh: vitamin D3 receptor (human) inhibition; VDR-SRC2-3 peptide fluorescence polarization, 2 h; Potency, µM, inactives show max response, negative = inhibition, hits mostly inhibitors; 400,000 compounds, 0.93% hits; AID 504847
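Reagent solutions, kept cold and dark, are dispensed first; compounds are then pinned in at 23 nl, plates briefly spun, and incubated 2 h at ambient temperature. Inhibition of VDR–SRC2-3 peptide binding is read by fluorescence polarization.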
Sfp inh: blocks B. subtilis Sfp PPTase activity | Q9F4F7 | Biochemical Sfp PPTase activity, qHTS | Potency, µM, without a hit: largest response in the series, negative = inhibition, most hits filed as inhibitors | 310,000 compounds, 3.5% hits;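 also: the enzyme is Sfp with the accession as filed and its product quenches rhodamine fluorescence; 0% = enzyme reaction without inhibitor and -100% = no enzyme wells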
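Reaction rates are the 30-min fluorescence difference (ex 525, em 598 nm) in wells containing 15 nM Sfp, 5 uM rhodamine-CoA and 12.5 uM BHQ-2-YbbR at pH 7.6 with 10 mM MgCl2.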
* hit, by the source's call. Calls follow the shape of the dose curve; as a rule, active = well fitted curve in the direction sought with a large enough effect; inconclusive = small, poorly fitted or top-dose-only effect, or another doubt; inactive = no such curve, though single readings can be large; an effect the other way counts as inactive or inconclusive. Unless noted, % is scaled to controls: 0 for no effect and ±100 for the full control effect; potency is read from the fitted curve at half-maximal effect.

How did Cc1cccc(/C=N/NC(=O)Cn2nc(C)cc2C)n1 do in these assays?
ALOX12 inh: 19%; PLK1 PBD inh: -5%; VDR inh: -1%; Sfp inh: inconclusive

How did Oc1c(C(c2ccccc2)N2CCCCC2)ccc2ccccc12 (centres undefined) do in these assays?
ALOX12 inh: 1%; PLK1 PBD inh: 3µM*

How did COc1ccccc1S(=O)(=O)N1CCC(C(=O)O)(c2ccccc2)CC1 do in these assays?
ALOX12 inh: -14%; PLK1 PBD inh: -13%; VDR inh: -1%; Sfp inh: 14%

What do the screens show for `COC(=O)C1=C(C)N(c2ccc(F)cc2)C(=O)CC1C(=O)Nc1ccc(F)cc1` (centres undefined)?
ALOX12 inh: -24%

What do the screens show for `Cc1cc(C)nc(SCC(=O)c2ccc(O)c(O)c2)n1`?
ALOX12 inh: 8.9µM*; PLK1 PBD inh: -12%; VDR inh: 8%; Sfp inh: inconclusive

Results for Cc1ccc(Sc2nc(C)cc(C)n2)cc1 ?
ALOX12 inh: 1%

What do the screens show for `CCC(=O)c1ccc(OCC(=O)OCC(=O)NC2CCCC2)cc1`?
ALOX12 inh: -6%; PLK1 PBD inh: -2%; VDR inh: -5%

How did Cc1cc(C(=O)OCC(=O)Nc2ccccc2Br)c(C)o1 do in these assays?
ALOX12 inh: 7%; PLK1 PBD inh: -5%; VDR inh: -26%

What do the screens show for `NNC(=O)c1[nH]c2ccc(Cl)cc2c1-c1ccccc1`?
ALOX12 inh: 115%; PLK1 PBD inh: -13%; VDR inh: 79µM*; Sfp inh: -10%

Results for O=C1CN(C(=O)CCC(=O)N2CCc3c(nc4cc(-c5ccccc5)[nH]n4c3=O)C2)c2ccccc2N1 ?
ALOX12 inh: -1%

Results for Fc1cccc(/C=N/Nc2ccc(Cl)c(Cl)c2)c1 ?
ALOX12 inh: 5µM*

How did COC(=O)c1cc2c(c3c4ccccc4n(S(=O)(=O)c4ccc(OC)cc4)c13)C(=O)N(Cc1ccco1)C2 do in these assays?
ALOX12 inh: 40µM*

How did CCO/C=C1/C(=O)N(c2ccc(OC)cc2)C(=O)c2ccccc21 do in these assays?
ALOX12 inh: -18%; PLK1 PBD inh: 17µM*; VDR inh: -23%; Sfp inh: 16%

What do the screens show for `COc1ccccc1/C=C/C=N\N1CCN(Cc2ccccc2Cl)CC1`?
ALOX12 inh: inconclusive; PLK1 PBD inh: 1%; VDR inh: 7%; Sfp inh: 22µM*

Results for COc1cc([N+](=O)[O-])ccc1NC(=S)Nn1cnnc1 ?
ALOX12 inh: inconclusive; PLK1 PBD inh: 9.5µM*; VDR inh: inconclusive; Sfp inh: 20µM*

How did CCN(/C(N)=N/c1nc(C)cc(C)n1)c1ccccc1 do in these assays?
ALOX12 inh: 0%; PLK1 PBD inh: 27µM*; VDR inh: inconclusive; Sfp inh: 17%

What do the screens show for `O=C(O)C1Nc2c(O)cc(Cl)c([N+](=O)[O-])c2C2C=CCC12` (centres undefined)?
ALOX12 inh: inconclusive; PLK1 PBD inh: 3µM*; VDR inh: -21%; Sfp inh: 56µM*

Results for O=C(O)C(c1c[nH]c2cc(F)ccc12)N1CCN(Cc2ccccc2)CC1 (centres undefined) ?
ALOX12 inh: -37%

How did Cc1ccc(CNS(=O)(=O)c2cc3c(cc2C)N(C)CCO3)cc1 do in these assays?
ALOX12 inh: inconclusive; PLK1 PBD inh: 2%; VDR inh: -5%; Sfp inh: 9%

Results for COc1cc(/C=C/c2[nH]c(=O)[nH]c(=O)c2[N+](=O)[O-])cc([N+](=O)[O-])c1O ?
ALOX12 inh: -18%; PLK1 PBD inh: -10%; VDR inh: -9%; Sfp inh: -6%

Results for Cc1cc(C)c(/C=N/Nc2cc(C(F)(F)F)ccc2Cl)c(C)c1 ?
ALOX12 inh: 13µM*

How did CCOC(=O)c1sc2nc(N3CCOCC3)c3c(c2c1N)CCCC3 do in these assays?
ALOX12 inh: -9%; PLK1 PBD inh: -2%; VDR inh: -8%; Sfp inh: 7%

How did CCOC(=O)N=S(N)(=O)c1ccc(Cl)cc1 (centres undefined) do in these assays?
ALOX12 inh: 2%; PLK1 PBD inh: 11µM*; VDR inh: -4%; Sfp inh: 19%

Results for CC(NC(=O)Nc1ccccc1O)(C(F)(F)F)C(F)(F)F ?
ALOX12 inh: -25%; PLK1 PBD inh: 27µM*; VDR inh: 10%; Sfp inh: inconclusive

Results for CC(=O)Nc1ccc(OC(=O)C(CCS(C)(=O)=O)N2C(=O)c3ccccc3C2=O)cc1 (centres undefined) ?
ALOX12 inh: 0%; PLK1 PBD inh: -11%; VDR inh: -14%; Sfp inh: 7%

How did O=C1CSC(=S)N1/N=C/c1ccc(O)c(O)c1O do in these assays?
PLK1 PBD inh: 0.95µM*; VDR inh: inconclusive; Sfp inh: 3.2µM*

How did CCn1c(-c2ccccc2F)nc2cc(NC(C)=O)cc(C(=O)N(C)Cc3ccc4nccnc4c3)c21 do in these assays?
ALOX12 inh: 1%

How did O=C(CCCN1C(=O)CCC1=O)Nc1ccccc1F do in these assays?
ALOX12 inh: -1%; PLK1 PBD inh: inconclusive; VDR inh: -14%; Sfp inh: 79µM*

What do the screens show for `COc1cc(OC)cc(-c2c(-c3cccs3)c3cc(-c4ccc(CN5CCOCC5)cc4)ccc3n2C)c1`?
ALOX12 inh: 1%; PLK1 PBD inh: 4%; VDR inh: -18%

Results for CN(CC1(C)CCOCC1)C(=O)c1ccoc1 ?
ALOX12 inh: -6%

What do the screens show for `Cc1ccc(-c2csc(NC(=O)c3ccc(F)cc3)c2C(=O)O)cc1`?
ALOX12 inh: 1%; PLK1 PBD inh: -13%; VDR inh: 2%; Sfp inh: 13%

What do the screens show for `Cc1oc2c(c1C(=O)N1CCC(C)CC1)C(=O)c1ccccc1C2=O`?
ALOX12 inh: -6%; PLK1 PBD inh: -2%; VDR inh: -5%; Sfp inh: -22%

Results for Cc1ccc(C(C)C)c(OCCCNCc2cccnc2)c1 ?
ALOX12 inh: -16%; PLK1 PBD inh: -1%; VDR inh: 11%; Sfp inh: -11%

How did CC(=NNC(=O)c1cccc(S(=O)(=O)N2CCCC2)c1)c1ccccc1 do in these assays?
ALOX12 inh: 7%; PLK1 PBD inh: 0%; VDR inh: 5%

How did Cc1ccc(NC(=O)/C=C\C(=O)NCC(=O)O)cc1 do in these assays?
ALOX12 inh: 13%; PLK1 PBD inh: 0%; VDR inh: 6%; Sfp inh: 71µM*

What do the screens show for `CCCCc1ccc(CC(=O)Nc2cc(S(=O)(=O)N3CCOCC3)ccc2O)cc1`?
ALOX12 inh: inconclusive; PLK1 PBD inh: 15µM*; VDR inh: inconclusive

Bioassay records deposited in PubChem by National Center for Advancing Translational Sciences (NCATS).
